The source of these data is PubChem BioAssay (Tox21).

A short description of assay [1]: qHTS assay for small molecule agonists of the p53 signaling pathway (AID 651631; calls by dose curve; note: nearly all actives have a fitted effect of over 15% in size). An outline of the steps:
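p53RE-bla HCT-116 cells; compounds 16 h, 37 °C; LiveBLAzer B/G FRET substrate 2 h RT; fluorescence intensity read-out, qHTS format.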
(qHTS replaces the single test concentration by a dilution series.)

A short description of assay [2]: qHTS assay for small molecules that induce genotoxicity in human embryonic kidney cells expressing luciferase-tagged ATAD5 (AID 651632). Note: nearly all actives have a fitted effect of over 15% in size. In outline:
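HEK293T cells carrying luciferase-tagged ATAD5 were given compound or DMSO vehicle and incubated 16 hr at 37C, 5% CO2. Luciferase activity was read after 30 min at room temperature with Amplite; a rise signals genotoxic stress.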

Assay [3] can be described thus: qHTS assay for small molecule agonists of the p53 signaling pathway - cell viability (AID 651633; calls by dose curve; note: nearly all actives have a fitted effect of over 30% in size; note: potency is the fitted concentration of half-maximal effect). In outline: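 p53RE-bla cells, seeded at 4,000 per well and rested 5 h at 37 C/5% CO2, received compounds in DMSO for 16 h at 37 C. CellTiter-Glo was then added, and luminescence was read after 30 min at room temperature to gauge cytotoxicity.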
Assay [4] in a line: qHTS assay for small molecule disruptors of the mitochondrial membrane potential - cell viability (AID 720634; calls by dose curve;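 note: human HepG2 liver cancer cells; series mostly up to about 83 µM; nearly all actives have a fitted effect of over 20% in size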). An outline of the steps: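 HepG2 cells, 2,000 per well, attached overnight, then treated 1 hr at 37 C, 5% CO2. Viability read as ATP by CellTiter-Glo luminescence after 30 min at room temperature. Read in the same wells as the m-MPI membrane-potential dye assay.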
Assay [5] in a line: qHTS assay for small molecule disruptors of the mitochondrial membrane potential (AID 720635). Note: potency is the fitted concentration of half-maximal effect. In outline: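 HepG2 cells (2,000/well) attached overnight at 37C, then took compound for 1 hr at 37C, 5% CO2. Mito-MPS dye was added for 30 min; fluorescence was read at 490/535 nm (monomers) and 540/590 nm (aggregates).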
Assay [6] can be described thus: qHTS assay to test for compound auto fluorescence at 590 nm (red) in HepG2 cells (AID 720674). In outline: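 Rose Bengal sodium served as the red fluorophore standard. HepG2 monolayers (overnight attachment, MEM with 10% FBS) were exposed to test compounds for 1 hr at 37 C and read at Ex 540/Em 590 nm.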
The nature of assay [7]: qHTS assay to test for compound auto fluorescence at 535 nm (green) in HepG2 cells (AID 720675).
Assay [8] can be described thus: qHTS assay to test for compound auto fluorescence at 590 nm (red) in HEK293 cells (AID 720679). In outline:
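HEK293 cells (2,000/well, medium with 10% dialyzed FBS) attached for 4-5 hr at 37C, received 23 nL compound and were incubated overnight at 37C, 5% CO2. Red fluorescence was then read at 540/590nm Ex/Em, referenced to Rose Bengal sodium.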

A short description of assay [9]: qHTS assay to test for compound auto fluorescence at 535 nm (green) in HEK293 cells (AID 720680).
The nature of assay [10]: qHTS assay to test for compound auto fluorescence at 460 nm (blue) in HEK293 cell free culture (AID 720681). An outline of the steps:
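Test compounds were pinned into cell-free culture medium (DMEM with 10% FBS) and fluorescence was read directly at Ex/Em 405/460 nm. Signals were expressed as fluorescence equivalents of triamterene, with DMSO vehicle as control.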

Assay [11] in a line: qHTS assay to test for compound auto fluorescence at 535 nm (green) in HEK293 cell free culture (AID 720682). An outline of the steps:
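Cell-free medium (DMEM, 10% FBS) receives compound or DMSO by pintool. Plate read directly at Ex 485/Em 535 nm. Signal converted to fluorescein equivalency.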

A short description of assay [12]: qHTS assay to test for compound auto fluorescence at 590 nm (red) in HEK293 cell free culture (AID 720683). An outline of the steps:
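Tox21 10K library compounds were pinned into cell-free DMEM with 10% FBS and fluorescence was read at excitation 540 nm. Activity is expressed as Rose Bengal sodium equivalency.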

The nature of assay [13]: qHTS assay to test for compound auto fluorescence at 590 nm (red) in HepG2 cell free culture (AID 720684). In outline:
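Red fluorescence (540 nm excitation, 590 nm emission) was measured after compound transfer into cell-free MEM supplemented with 10% FBS. Values are equivalencies against Rose Bengal sodium.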

Assay [14] can be described thus: qHTS assay to test for compound auto fluorescence at 460 nm (blue) in HepG2 cell free culture (AID 720685). An outline of the steps: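 Compound (23 nL) or DMSO pinned into cell-free MEM with 10% FBS; blue fluorescence read at 405/460 nm excitation/emission, expressed as auto-fluorescence equivalency to triamterene.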
A short description of assay [15]: qHTS assay to test for compound auto fluorescence at 535 nm (green) in HepG2 cell free culture (AID 720686).
Assay [16] in a line: qHTS assay to test for compound auto fluorescence at 460 nm (blue) in HepG2 cells (AID 720687). An outline of the steps:
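Cells (2,000/well in MEM with 10% FBS) attached overnight at 37 C, then were exposed to compound or DMSO for 1 hr at 37 C, 5% CO2. Fluorescence read at Ex/Em 405/460 nm, expressed as triamterene-equivalent signal.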

For assay [17], the target named is Glucocorticoid receptor (Homo sapiens) (UniProt P04150). Put plainly: qHTS assay to identify small molecule agonists of the glucocorticoid receptor (GR) signaling pathway (AID 720691; active = well fitted activation curve with a large enough effect in the signal ratio in the repeat runs, not every such curve was filed as active; the % refers to the signal ratio). An outline of the steps: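 GR-bla HeLa cells carrying a GRE-driven beta-lactamase reporter, exposed to compounds for 18 h at 37 C. Reporter activation read as fluorescence after 2 h with LiveBLAzer B/G FRET substrate at room temperature.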
Chain of Glucocorticoid receptor (Homo sapiens) (P04150 whole entry, looked up): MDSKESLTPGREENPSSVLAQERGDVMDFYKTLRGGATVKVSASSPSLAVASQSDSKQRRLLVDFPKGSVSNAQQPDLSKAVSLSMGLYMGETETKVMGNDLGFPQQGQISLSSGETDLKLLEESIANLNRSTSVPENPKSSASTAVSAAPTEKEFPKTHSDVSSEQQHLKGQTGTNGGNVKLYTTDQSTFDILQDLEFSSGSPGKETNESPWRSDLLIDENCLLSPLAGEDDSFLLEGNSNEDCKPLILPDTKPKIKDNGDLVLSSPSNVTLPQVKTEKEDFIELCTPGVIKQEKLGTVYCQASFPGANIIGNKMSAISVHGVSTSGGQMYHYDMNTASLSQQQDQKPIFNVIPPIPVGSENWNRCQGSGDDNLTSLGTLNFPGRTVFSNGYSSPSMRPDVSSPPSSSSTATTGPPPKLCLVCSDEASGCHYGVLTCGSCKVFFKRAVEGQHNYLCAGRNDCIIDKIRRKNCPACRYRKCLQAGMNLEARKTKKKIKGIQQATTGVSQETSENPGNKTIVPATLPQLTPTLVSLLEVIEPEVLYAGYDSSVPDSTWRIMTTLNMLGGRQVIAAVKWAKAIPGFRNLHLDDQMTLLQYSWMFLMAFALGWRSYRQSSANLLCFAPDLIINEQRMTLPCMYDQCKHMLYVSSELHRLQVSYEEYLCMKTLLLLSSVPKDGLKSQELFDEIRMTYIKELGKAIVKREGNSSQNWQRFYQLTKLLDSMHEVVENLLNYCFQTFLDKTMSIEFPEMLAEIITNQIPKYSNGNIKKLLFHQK

Assay [18] shares this target. Put plainly: qHTS assay to identify small molecule antagonists of the glucocorticoid receptor (GR) signaling pathway (AID 720692; active = well fitted inhibition curve with a large enough effect in the signal ratio in the repeat runs, not every such curve was filed as active; the % refers to the signal ratio; note: potency is the fitted concentration of half-maximal effect). An outline of the steps: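 GR-bla HeLa cells carrying a GRE-driven beta-lactamase reporter received compound after 4 h plating, then dexamethasone (5 nM final). After 18 h at 37C, the FRET substrate was loaded for 2 h at room temperature and fluorescence read.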

A short description of assay [19]: qHTS assay to test for compound auto fluorescence at 460 nm (blue) in HEK293 cells (AID 720678). In outline:
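HEK293 cells (2,000 per well, medium with 10% dialyzed FBS) attached for 4-5 hr at 37C, then received compound and stood overnight at 37C, 5% CO2. Blue fluorescence was read at Ex/Em 405/460 nm and expressed relative to triamterene.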

The nature of assay [20]: qHTS assay for small molecules that induce genotoxicity in human embryonic kidney cells expressing luciferase-tagged ATAD5 - cell viability (AID 651634; calls by dose curve; note: nearly all actives have a fitted effect of over 25% in size). In outline: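 HEK293T cells carrying luciferase-tagged ATAD5, 2,000 cells/well, exposed to compound for 15.5 hr at 37C. Viability read as live-cell protease activity by CellTiter-Fluor fluorescence after 30 min at 37C.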

Values joined by “and” are separate entries in the source; they are usually repeats but may differ in a detail not shown here. Equal values may be shown once. Inconclusive results are not listed. The source holds several records for some structures; these can differ, active in one and inactive in another. Active and inactive are the calls of the source. Unless noted, calls come from the whole dose curve; as a rule, active = well fitted curve in the direction sought with a large enough effect in the repeat runs; inconclusive = weak or mixed curves; inactive = no such curve, though single readings can be large; an effect the other way counts as inactive or inconclusive.

On to `CCCCNS(=O)(=O)c1ccccc1`, for which the Potency entry in assay [1], in [2], in assay [3], in assay [4], in [6] and in assay [7] was “inactive” each time. Also, the Potency entry in assay [8], in assay [9], in [11], in assay [12], in [13] and in assay [15] was “inactive” in each case. In addition, the Potency entry in assay [17] and in assay [18] was “inactive” each time. In assay [5], the Potency was 48.6 µM (active). For the same compound, the result in assay [10], in assay [14] and in [16] was inactive.
On to `Cc1ccc(C)c(O)c1C`, for which the Potency result in [1], in assay [2], in [3], in assay [4], in assay [5] and in [6] was “inactive” throughout. In addition, the Potency result in assay [7], in assay [8], in [9], in assay [11], in assay [12] and in [13] was “inactive” throughout. Further, the Potency result in [15], in [17] and in assay [18] was “inactive” in each case. Further, the call in assay [19], in assay [10] and in assay [14] was inactive.
For `CC(C)CC(C)(O)C#CC(C)(O)CC(C)C` (centres undefined), the Potency entry in [1], in [3], in [4], in assay [6], in [7] and in [8] was “inactive” each time. The Potency entry in assay [9], in assay [11], in [12], in [13], in [15] and in assay [17] was “inactive” throughout. Besides, in assay [18], the Potency result is “inactive”. In addition, in assay [5], the Potency is 47.6 µM (active) and 48.6 µM (active). For the same compound, the result in assay [19], in assay [10], in assay [14] and in [16] was inactive.
`C/C=C/C(=O)O`: the Potency result in assay [2], in assay [3], in assay [20], in assay [6], in [7] and in [8] was “inactive” throughout. Besides, the Potency entry in assay [9], in [11], in [12], in [13], in assay [15] and in [17] was “inactive” in each case. Besides, the Potency result in [18] is “inactive”. For the same compound, the compound was called inactive in assay [10] and in assay [14].
As to `COC(=O)C1=C(C)NC(C)=C(C(=O)OCCN(C)Cc2ccccc2)C1c1cccc([N+](=O)[O-])c1` (centres undefined), the Potency entry in assay [2], in assay [6], in assay [7], in [8], in assay [9] and in [12] was “inactive” in each case. The Potency entry in assay [13] and in [15] was “inactive” throughout. The Potency in assay [5] is 18.8 µM (active); in [18], 23.9 µM (active) and 43.4 µM (active). The call in [19], in [10], in [14] and in assay [16] was inactive.
Consider `Nc1ccc(Nc2ccccc2)cc1`, for which the Potency result in [2], in assay [3], in assay [4], in assay [6], in [7] and in [8] was “inactive” throughout. Also, the Potency result in assay [9], in [11], in assay [12], in assay [13], in assay [15] and in assay [17] was “inactive” each time. Further, the Potency in assay [5] was 1.35 µM (active) and inactive. Moreover, the compound was called inactive in assay [10] and in [14].
In the case of `CC(=O)O[C@]1(C(C)=O)CC[C@H]2[C@@H]3C=C(Cl)C4=CC(=O)[C@@H]5C[C@@H]5[C@]4(C)[C@H]3CC[C@@]21C`, the Potency result in [3], in assay [20], in assay [6], in assay [7], in [8] and in assay [9] was “inactive” each time. Besides, the Potency entry in assay [11], in assay [12], in [13] and in [15] was “inactive” throughout. Further, in assay [5], the Potency was 30.6 µM (active). Moreover, the call in [10] and in [14] was inactive.
Consider `CCCc1c(OCCCCc2nn[nH]n2)ccc(C(C)=O)c1O`, for which the Potency result in assay [2], in [20], in assay [4], in [6], in [7] and in assay [8] was “inactive” each time. For the same compound, the Potency result in [9], in assay [12], in assay [13], in assay [15] and in assay [17] was “inactive” in each case. In addition, the Potency was 26.6 µM (active) and inactive in assay [3]; 26.6 µM (active) in assay [5]; 23.9 µM (active) in assay [18]. Moreover, the outcome in assay [19], in [10], in assay [14] and in [16] was inactive.
